Source: PubChem BioAssay
NOD2 RIPK2 PPI: NOD2-RIPK2 protein interaction inhibition. 360,000 tested, 0.38% active. inhibition, % at 4.98 µM. CHO BLA complementation NOD2-RIPK2, CCF4 ratio. O43353; in the data active means inhibition above about 21%;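 further: 0% = vehicle only and 100% = reference blocker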
TLR9-MyD88 block: TLR9-MyD88 interaction inhibition; CHO BLA complementation TLR9-MyD88, CCF4 FRET ratio; inhibition, % at 4.98 µM; 340,000 tested, 0.21% active;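 active means inhibition above the mean over all tested compounds plus 3 SD, cut at about 21% in these data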;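 further: 0% = DMSO only wells and 100% = clavulanate BLA inhibitor control wells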
TMEM16A inh: mouse TMEM16A channel inhibition, primary screen | Q8BHY3 | HEK293 TMEM16A/YFP iodide influx fluorescence, ionomycin | normalized B-score (activity score, 25-100; higher = stronger inhibition) at 10 µM | 310,000 tested, 1.2% active | AID 588511;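 active means ratio plate-corrected score three or more library SD toward inhibition, starting fluorescence score within five deviations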;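 further: score derived from kinetic fluorescence span divided by baseline fluorescence per well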
Target sequence (Q8BHY3 whole entry, looked up): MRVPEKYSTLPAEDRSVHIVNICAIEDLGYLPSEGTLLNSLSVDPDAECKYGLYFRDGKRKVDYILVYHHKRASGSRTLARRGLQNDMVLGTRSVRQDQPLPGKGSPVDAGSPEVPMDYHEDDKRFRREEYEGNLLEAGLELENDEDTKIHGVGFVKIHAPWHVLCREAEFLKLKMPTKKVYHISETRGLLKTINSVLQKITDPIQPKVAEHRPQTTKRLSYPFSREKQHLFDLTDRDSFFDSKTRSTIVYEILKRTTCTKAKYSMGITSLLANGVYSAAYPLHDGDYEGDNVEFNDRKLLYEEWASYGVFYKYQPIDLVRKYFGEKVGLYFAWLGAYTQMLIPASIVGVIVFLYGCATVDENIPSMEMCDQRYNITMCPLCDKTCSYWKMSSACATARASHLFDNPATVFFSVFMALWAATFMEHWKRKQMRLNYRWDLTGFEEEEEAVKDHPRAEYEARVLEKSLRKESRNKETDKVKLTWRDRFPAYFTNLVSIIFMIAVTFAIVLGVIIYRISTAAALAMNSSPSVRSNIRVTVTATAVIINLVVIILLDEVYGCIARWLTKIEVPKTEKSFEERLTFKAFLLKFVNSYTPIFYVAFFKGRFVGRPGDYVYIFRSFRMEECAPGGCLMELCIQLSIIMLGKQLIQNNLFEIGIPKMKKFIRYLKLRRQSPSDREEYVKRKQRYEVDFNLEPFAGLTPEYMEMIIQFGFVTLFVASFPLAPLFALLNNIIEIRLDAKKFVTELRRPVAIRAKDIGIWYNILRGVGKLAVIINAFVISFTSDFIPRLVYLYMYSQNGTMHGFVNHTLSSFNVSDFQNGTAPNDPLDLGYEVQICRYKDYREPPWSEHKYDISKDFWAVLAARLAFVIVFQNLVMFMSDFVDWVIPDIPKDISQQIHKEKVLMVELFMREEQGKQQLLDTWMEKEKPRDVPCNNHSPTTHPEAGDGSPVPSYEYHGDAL
TLR4-MyD88 BLA: TLR4-MyD88 interaction inhibition in cells | HeLa CL3-4 TLR4/MyD88 BLA complementation, FRET ratio | inhibition, % at 8.4 µM | O00206+Q99836 | AID 861 | 200,000 tested, 0.18% active; in the data active means inhibition above about 25%;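 further: 0% = vehicle and 100% = reference inhibitor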
m5-HT2A agonist: activates the mouse 5-HT2A serotonin receptor | CHO-K1 mHTR2A beta-arrestin complementation, luminescence; percent of 30 µM serotonin response | activation, % at 7.6 µM | 360,000 tested, 0.66% active | AID 624169;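 active means activation above a run cutoff, the mean activation of all tested compounds plus 3 SD, cut at about 14% in these data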;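 further: 0% = plate median of compound wells and 100% = 30 µM serotonin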
ANO1 activ: activators or potentiators of mouse TMEM16A chloride channel | Q8BHY3 | HEK293 TMEM16A/YFP-H148Q/I152L, iodide quench fluorescence; hits give low values | B-score at 10 µM | 340,000 tested, 0.3% active;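 active means fluorescence-ratio B-score plate-corrected deviation score at least 3 library SD below zero, with starting fluorescence score within 5 deviations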;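 further: channel opened by trigger with iodide after compound preincubation; score built on the fluorescence ratio of max minus min over baseline; more negative score means more quench and so TMEM16A activation or potentiation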
The depositor's hits bear a star; i = inactive; nt = not tested or not shown. Most compounds without a hit are left out; they make up all but 2.4% or so of the library.

SMILES	NOD2 RIPK2 PPI	TLR9-MyD88 block	TMEM16A inh	TLR4-MyD88 BLA	m5-HT2A agonist	ANO1 activ
Cc1cccc(C(=O)NC(=S)NNC(=O)c2ccccc2Cl)c1	12.5	0.0	100*	-10.1	-1.3	i
COc1cccc(N=Nc2c(=O)[nH]n3c(=O)cc(C)[nH]c23)c1	4.5	9.6	i	-14.1	-5.2	-20.7*
C=CCn1c(C)cc(-c2csc(NCC)n2)c1C	0.8	-0.2	i	11.3	2.7	-5.38*
O=C(NC(=S)Nn1cnc2c(cnn2-c2ccccc2)c1=O)c1ccc(Oc2ccccc2)cc1	-3.9	-13.2	i	-5.3	-2.1	i
Clc1ccc(OCCCCCN2CCCC2)c(Br)c1	0.8	1.6	i	12.8	-6.4	i
N#CC1=C(N)NC(SCc2ccc(Br)cc2)=C(C#N)C12CCCCC2	8.8	1.0	100*	0.9	-4.8	i
CN(C)c1c([N+](=O)[O-])ncn1C	-3.3	3.1	i	0.8	8.4	-9.62*
O=C(Nc1ccc(S(=O)(=O)N2CCOCC2)cc1)c1ccc(Cl)cc1	-2.4	11.2	i	nt	-8.8	i
CC1CCC(NC(=O)Cn2cnc3sccc3c2=O)CC1 (configuration not stated)	11.1	-10.2	nt	nt	9.2	-4.82*
CCN(CC(=O)Nc1ccc(N2CCOCC2)cc1)C(=O)Cc1ccccc1	12.0	-5.0	nt	nt	3.4	-32.4*
CN1C(=O)NC(c2ccc(O)cc2)C2=C1CN(c1ccccc1)C2=O (configuration not stated)	1.6	1.5	i	nt	-1.4	i
Cc1onc(-c2ccccc2Cl)c1C(=O)NC(=S)NCC(=O)c1ccccc1	-5.1	5.7	i	-9.0	-2.3	-9.01*
O=C(Nc1ccc(F)cc1)N1CCN(c2nc3ccccc3s2)CC1	6.3	-7.7	i	-6.2	23.5*	i
CCCCN=c1scc(-c2ccc3c(c2)NC(=O)CO3)n1N=C1CCCC1	4.3	0.1	i	3.9	0.6	i
COc1ccc(CC(=O)N/N=C/c2cccn2-c2ccc([N+](=O)[O-])cc2)cc1OC	-0.7	-1.7	i	1.6	-3.0	-11.6*
COc1ccc(CSc2ccc(S(=O)(=O)N3CCCCC3)cn2)cc1F	-3.9	-5.9	nt	nt	-5.0	-22.5*
Cn1c(COc2ccccc2)nnc1SCC(=O)NNC(=O)C1CCCCC1	-6.5	-12.9	i	0.8	2.1	i
CCCOc1ccc(CSc2nnc(CCC)n2N)cc1	1.5	8.6	i	6.9	-2.4	i
CON(C)S(=O)(=O)NC(=O)C1=C(N2CCCC2)COC1=O	-2.6	0.2	nt	nt	-7.1	i
CC(C(=O)N1CCN(C(=O)c2ccco2)CC1)n1sc2ccccc2c1=O (configuration not stated)	-12.6	-32.8	i	nt	2.9	-44.9*
O=C(NC1CCCCC1)C(c1ccccn1)N(C(=O)Cc1cccs1)c1ccc(Cl)cc1 (configuration not stated)	-1.7	-8.8	i	-11.4	2.1	i
CCOC(=O)C1(C)CCCN(C(=O)c2ccc3c(c2)OCO3)C1 (configuration not stated)	-10.6	nt	nt	nt	-2.0	nt
O=C(Nc1nc(-c2cccs2)c(C(=O)C(F)(F)F)s1)c1ccco1	6.6	10.6	i	1.6	-1.7	i
COc1ccc(C2C(C(=O)c3ccco3)=C(O)C(=O)N2CC2CCCO2)cc1OC (configuration not stated)	-8.6	-2.2	i	nt	5.1	i
COc1ccc(NC(=O)CN2CCN(c3ccc(F)cc3)CC2)cc1Cl	-11.0	-11.7	i	2.1	-3.5	-11.2*
SMILES	NOD2 RIPK2 PPI	TLR9-MyD88 block	TMEM16A inh	TLR4-MyD88 BLA	m5-HT2A agonist	ANO1 activ
Cc1onc(-c2ccccc2)c1C(=O)NNC(=S)NC(=O)c1ccc(Br)cc1	-11.4	-9.2	100*	4.6	-1.3	i
Cc1cc(C)c2c(CN3CCN(Cc4ccccc4)CC3)cc(=O)oc2c1C	3.9	-0.3	i	nt	-12.1	i
Cc1ccc(C(C#N)c2ccc(C(=O)c3ccc(F)cc3)cc2)cc1 (configuration not stated)	-1.2	6.6	25*	10.3	-6.7	i
O=C(c1ccc(F)cc1F)N1CCCN(c2nc(-c3ccccc3)ns2)CC1	-6.3	nt	i	nt	0.0	i
CS(=O)(=O)c1ccc(-n2nnc3ccccc32)c([N+](=O)[O-])c1	-7.7	0.5	i	nt	1.4	i
CCC(C)(C)NC(=O)COc1ccc(C(=O)c2ccccc2)cc1	-4.8	10.6	25*	5.3	-3.0	i
Clc1ccc(-c2nn3cnnc3s2)c(Cl)c1	-6.3	-2.0	25*	7.0	12.1	i
FC(F)(F)c1cccc(CN2CCCCCC2)c1	-1.3	6.0	i	-7.1	-1.0	i
CCCc1cc(C(=O)Nc2ccc(C(=O)c3ccc(F)cc3)cc2)n(C)n1	11.0	7.8	100*	nt	1.0	i
COc1ccccc1OCCCCOc1ccccc1C(C)=O	-3.1	0.8	25*	12.8	2.9	i
COCCNC(=O)COC(=O)c1[nH]c(C)c(C(C)=O)c1C	5.0	0.0	100*	-10.1	-0.7	i
COc1ccc(C(=O)N[C@H](C(=O)NC2CCCCC2)C(C)C)cc1	-0.8	-11.0	nt	nt	-1.6	i
Cc1ccc(-n2c(O)c(/C=N/Nc3ccc(S(=O)(=O)N4CCOCC4)cc3[N+](=O)[O-])c3ccccc3c2=O)c(C)c1	4.5	1.1	100*	14.8	5.5	i
Cc1ccc(C(=O)CSC2=C(C#N)C(c3ccco3)CC(=O)N2)c(C)c1 (configuration not stated)	6.9	1.4	25*	2.1	-3.1	i
COc1cc(OC)c(NC2c3ccccc3C(=O)N2c2cc(C)ccn2)cc1Cl (configuration not stated)	9.1	-2.1	i	3.9	1.1	i
O=C(Cn1cc([N+](=O)[O-])cn1)N1CCc2ccccc21	-17.1	-12.3	i	3.4	16.2*	i
COc1ccc(C#Cc2ccc3c(c2)c(=O)c2ccccc2n3C)cc1	3.0	1.2	i	nt	-6.2	i
CCOC(=O)Nc1ccc2c(c1)N(C(=O)CN(C)C)c1ccccc1CC2	-1.1	-6.2	100*	nt	4.3	i
NC(=O)c1ccc(NC(=O)CCc2nc3ccccc3s2)cc1	0.2	6.8	i	-6.9	1.9	i
COc1ccc(N2CCN(c3oc(Cc4cccc5ccccc45)nc3C#N)CC2)cc1	-2.6	-8.9	i	-4.8	-0.8	i
CN(C(=O)c1cccc(COc2ccc(Cl)cc2Cl)c1)c1ccccc1	-12.1	6.5	25*	-25.9	-2.2	i
O=S(=O)(Nc1c(S(=O)(=O)c2ccccc2)c2nc3ccccc3nc2n1C1CCCCC1)c1ccccc1	12.4	7.0	100*	2.9	3.0	i
